Bioassay records: PubChem BioAssay, National Center for Advancing Translational Sciences (NCATS)
Shown are actives, neighbours in structure and some others; about 18% of the full set was active somewhere.
DT40 TDP1 no CPT – qHTS for Inhibitors of human tyrosyl-DNA phosphodiesterase 1 (TDP1): qHTS in cells in absence of CPT; Potency, µM (top dose mostly 46.2 µM), inactives show at the top dose activity change, negative = growth inhibition, hits mostly inhibitors; 420,000 compounds, 15% hits; DT40 Tdp1-/- hTDP1 cells, no CPT, ATP luminescence, 48 h; further: potency means the concentration at half of the fitted maximal effect; nearly all actives have a fitted effect of over 55% in size
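Luminescent ATP content (CellTiter-Glo) served as the growth readout. Knockout chicken DT40 cells expressing human TDP1 were exposed to compounds without camptothecin for a minimum 48 hr at 37 °C.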
CtBP-E1A inh – inhibitors of CtBP/E1A interaction; AlphaScreen GST-E1A/His-CtBP binding, 1536-well; hits give low values; activity change, % (test concentration not listed); 340,000 compounds, 0.49% hits; AID 651724; in the data active means activity change below about -65%; inconclusive means mostly about -30% to -63%
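In 5 uL wells, 23 nL compound meets equimolar GST-E1A and His-CtBP (5X stock 125 nM each) for 2 h, 37 °C. Beads (5X, 50 ug/mL) then 1 h, 37 °C, dark.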
Six1-Eya2 blk – Six1/Eya2 interaction inhibition; AlphaScreen GST-Six1/His-Eya2 binding, biochemical; hits give low values; Q15475+O00167; AID 651725; 360,000 compounds, 0.56% hits; activity change, % (concentration not given with the values); in the data active means activity change below about -65%; inconclusive means mostly about -30% to -63%
Target sequence (O00167 whole entry, looked up): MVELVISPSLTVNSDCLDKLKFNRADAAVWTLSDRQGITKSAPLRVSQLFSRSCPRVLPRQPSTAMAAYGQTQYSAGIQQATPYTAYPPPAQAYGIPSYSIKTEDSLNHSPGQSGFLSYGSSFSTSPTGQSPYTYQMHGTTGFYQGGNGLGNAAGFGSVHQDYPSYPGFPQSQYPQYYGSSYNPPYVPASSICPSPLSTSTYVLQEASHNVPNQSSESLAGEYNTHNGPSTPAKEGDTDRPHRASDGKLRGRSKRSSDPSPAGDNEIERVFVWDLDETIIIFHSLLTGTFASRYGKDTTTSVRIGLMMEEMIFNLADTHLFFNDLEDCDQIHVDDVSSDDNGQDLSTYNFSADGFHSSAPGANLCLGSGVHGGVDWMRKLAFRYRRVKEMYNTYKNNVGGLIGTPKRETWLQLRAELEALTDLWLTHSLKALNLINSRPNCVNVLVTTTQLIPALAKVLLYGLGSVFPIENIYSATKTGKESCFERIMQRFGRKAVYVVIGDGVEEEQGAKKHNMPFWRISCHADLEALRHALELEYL
Target sequence (Q15475 whole entry, looked up): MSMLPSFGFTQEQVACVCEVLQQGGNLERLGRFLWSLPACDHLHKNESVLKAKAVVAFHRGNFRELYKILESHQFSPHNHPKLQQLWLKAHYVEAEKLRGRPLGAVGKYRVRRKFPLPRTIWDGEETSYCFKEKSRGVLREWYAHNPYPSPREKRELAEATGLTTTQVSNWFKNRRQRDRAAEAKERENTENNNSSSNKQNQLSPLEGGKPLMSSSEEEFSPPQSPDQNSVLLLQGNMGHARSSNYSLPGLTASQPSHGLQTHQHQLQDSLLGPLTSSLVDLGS
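Homogeneous AlphaScreen proximity assay pairing GST-Six1 with His-tagged Eya2 (added as 5X mix: 250 nM and 500 nM) in 50 mM Tris pH 8.0, 300 mM NaCl, 1 mM TCEP. Glutathione donor and nickel acceptor beads; 1 h, 37 °C, dark.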
TDP1 inh – inhibitors of human tyrosyl-DNA phosphodiesterase TDP1; Potency, µM (titrated, usually from 130 µM), inactives show at the top dose activity change, negative = inhibition, actives largely listed as inhibitors; 350,000 compounds, 0.28% hits; recombinant TDP1, AlphaScreen DNA substrate cleavage; further: potency means the concentration at half of the fitted maximal effect; nearly all actives have a fitted effect of over 40% in size
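AlphaScreen read-out: signal falls as enzyme removes the 3' tyrosine-FITC from a 5'-biotinylated DNA oligo (15 nM, 5 min, RT). Enzyme was E. coli-made recombinant Tdp1 at 1 nM, exposed to compound for 15 min beforehand; beads 10 ug/ml, 10 min.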
TDP1 cell CPT – growth inhibition of DT40 Tdp1-/-;hTDP1 cells with camptothecin (screen for TDP1 inhibitors); chicken DT40 Tdp1-/-;hTDP1 cells + 20 nM CPT, ATP luminescence, 48 h; AID 686979; 420,000 compounds, 12% hits; Potency, µM (highest dose often 46.2 µM), inactives show at the highest dose activity change, negative = growth inhibition, most hits filed as inhibitors; further: potency means the concentration at half of the fitted maximal effect; nearly all actives have a fitted effect of over 55% in size
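Chicken DT40 Tdp1-/- cells complemented with human TDP1, 400 cells/well, exposed to compounds plus 20 nM camptothecin for at least 48 h at 37 C; viability read as ATP content by CellTiter-Glo luminescence.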
IL1B secr inh – inhibitors of inflammasome signaling (IL-1 beta secretion); THP-1 LPS/ATP IL-1B secretion, AlphaLISA, 16 h; hits give low values; activity change, % at 57.5 µM; 360,000 compounds, 4.7% hits; AID 743279; in the data active means activity change below about -50%; inconclusive means mostly about -30% to -49%
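THP-1 cells pretreated 1 hr with compounds (up to 57.5 uM final), then stimulated with LPS (250 ng/mL final) plus ATP (1.25 mM final); secreted IL-1B measured by AlphaLISA after 16 hr, decreased signal indicating inhibition.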
* = called active by the depositor. Unless noted, the call rests on the fitted dose curve; in most records, active means well fitted curve in the direction sought with a large enough effect; inconclusive means small, poorly fitted or top-dose-only effect, or another doubt; inactive means no such curve, though single readings can be large; an effect the other way counts as inactive or inconclusive. On the % scale 0 is the no-effect control and ±100 the full control effect.

`COC(=O)c1cc(=O)nc(NN=C2c3ccccc3-c3ccccc32)s1` gave DT40 TDP1 no CPT inconclusive, CtBP-E1A inh 1, Six1-Eya2 blk -6, TDP1 cell CPT 23µM* and IL1B secr inh 0.
For C[C@@H]1CN=C2N(CCNC(=O)CCC3CCCCC3)[C@H](Cc3ccc(O)cc3)CN21 the results were DT40 TDP1 no CPT 16µM*, CtBP-E1A inh 2, Six1-Eya2 blk 4, TDP1 inh 4%, TDP1 cell CPT 13µM* and IL1B secr inh 12.
Cc1cccc(C(=O)OCC(=O)N(CC(C)C)c2c(N)n(Cc3ccccc3)c(=O)[nH]c2=O)c1C was read as DT40 TDP1 no CPT inconclusive, CtBP-E1A inh -20, Six1-Eya2 blk 7, TDP1 inh -2%, TDP1 cell CPT inconclusive and IL1B secr inh -19.
Screening CCOC(=O)c1c(-c2ccccc2)csc1NC(=O)c1cc(-c2ccc(Cl)cc2)on1 returned DT40 TDP1 no CPT -10%, TDP1 inh 1% and TDP1 cell CPT -9%.
O=C(Cc1ccc(F)cc1)N1CCC(CC2CC(c3ccc(Cl)cc3)=NO2)(C(=O)NCC2CCCCC2)CC1 (stereo unspecified) was read as DT40 TDP1 no CPT inconclusive, CtBP-E1A inh -1, Six1-Eya2 blk 0, TDP1 cell CPT inconclusive and IL1B secr inh -55*.
Cc1nc2ccccc2c(=O)n1/N=C/c1cn(-c2ccccc2)nc1-c1cccs1 was read as DT40 TDP1 no CPT 21µM*, CtBP-E1A inh 3, Six1-Eya2 blk 1, TDP1 inh 0%, TDP1 cell CPT inconclusive and IL1B secr inh 1.
O=C(Nc1ccc2c(c1)CCC2)c1ccc(F)c(S(=O)(=O)N2CCOCC2)c1 was read as DT40 TDP1 no CPT 23µM*, CtBP-E1A inh 2, Six1-Eya2 blk -10, TDP1 inh 5%, TDP1 cell CPT inconclusive and IL1B secr inh 3.
Screening CCOC(=O)c1cc2c(=O)n3ccccc3nc2n(CC2CCCO2)c1=NC(=O)/C=C/c1ccccc1 (stereo unspecified) returned DT40 TDP1 no CPT 15µM*, CtBP-E1A inh -8, Six1-Eya2 blk -9, TDP1 inh 0%, TDP1 cell CPT inconclusive and IL1B secr inh inconclusive.
`CCn1c(C)cc(C(=O)COC(=O)c2cccnc2SC)c1C` gave DT40 TDP1 no CPT inconclusive, CtBP-E1A inh -2, Six1-Eya2 blk -19, TDP1 inh 9%, TDP1 cell CPT 16µM* and IL1B secr inh -9.
For Nc1cc(Nc2ccc(Br)cc2)nc(N)n1 the results were DT40 TDP1 no CPT inconclusive, CtBP-E1A inh -1, Six1-Eya2 blk -6, TDP1 inh 7%, TDP1 cell CPT -26% and IL1B secr inh -71*.
Screening CCOc1ccccc1NC(=O)CNC(=O)Cc1ccccc1 returned DT40 TDP1 no CPT 9%, CtBP-E1A inh 5, Six1-Eya2 blk 4, TDP1 inh 3%, TDP1 cell CPT -3% and IL1B secr inh 13.
For [O-]/C(=C(\C(=S)Nc1ccc(SC(F)F)cc1)[n+]1ccccc1)c1cc(Cl)ccc1Cl the results were DT40 TDP1 no CPT 16µM*, CtBP-E1A inh -3, Six1-Eya2 blk -23, TDP1 inh 5%, TDP1 cell CPT 16µM* and IL1B secr inh -24.
For CCC1=NN(C(=O)COc2ccccc2)C(O)(c2ccncc2)C1 (stereo unspecified) the results were DT40 TDP1 no CPT 16µM*, CtBP-E1A inh -7, Six1-Eya2 blk -3, TDP1 inh -3%, TDP1 cell CPT inconclusive and IL1B secr inh -17.
Cc1noc(C)c1CS(=O)(=O)Cc1ccc(Cl)cc1 was read as DT40 TDP1 no CPT -1%, CtBP-E1A inh 7, Six1-Eya2 blk 1, TDP1 inh -5%, TDP1 cell CPT 2% and IL1B secr inh -18.
For COc1ccc(-c2cc(C3CCN(Cc4ccc([N+](=O)[O-])cc4)CC3)[nH]n2)cc1 the results were DT40 TDP1 no CPT inconclusive, CtBP-E1A inh -3, Six1-Eya2 blk 1, TDP1 inh 6%, TDP1 cell CPT -25% and IL1B secr inh -84*.
Cc1cccc(C2CC(c3ccc(Cl)cc3)Nc3nc(N)nn32)c1 (stereo unspecified) was read as DT40 TDP1 no CPT inconclusive, CtBP-E1A inh 2, Six1-Eya2 blk -2, TDP1 inh 9%, TDP1 cell CPT inconclusive and IL1B secr inh -25.
Cc1ccc(-n2c(SCC(=O)NNC(=S)Nc3ccccc3)nc3ccccc3c2=O)cc1 was read as DT40 TDP1 no CPT inconclusive, CtBP-E1A inh -14, Six1-Eya2 blk -14, TDP1 inh -3%, TDP1 cell CPT inconclusive and IL1B secr inh 11.
For COc1ccc(NC(=S)N(CCc2c(C)[nH]c3ccccc23)Cc2ccco2)cc1 the results were DT40 TDP1 no CPT inconclusive, CtBP-E1A inh -13, Six1-Eya2 blk -18, TDP1 inh 9%, TDP1 cell CPT inconclusive and IL1B secr inh inconclusive.
For O=C(CCN1C(=O)c2ccccc2S1(=O)=O)N1CCN(c2ccccc2F)CC1 the results were DT40 TDP1 no CPT -1%, CtBP-E1A inh 1, Six1-Eya2 blk 3, TDP1 inh -3%, TDP1 cell CPT 4% and IL1B secr inh 6.
Screening O=C(Nc1ccccc1)c1cc(S(=O)(=O)NCc2ccncc2)ccc1Cl returned DT40 TDP1 no CPT 8.2µM*, CtBP-E1A inh -2, Six1-Eya2 blk 0, TDP1 inh 2%, TDP1 cell CPT 9.2µM* and IL1B secr inh 3.
For Cc1ccc2c(c1)N(CCCC(=O)Nc1cccc(C(F)(F)F)c1)C(=O)CO2 the results were DT40 TDP1 no CPT 16µM*, CtBP-E1A inh 3, Six1-Eya2 blk -7, TDP1 inh -1%, TDP1 cell CPT inconclusive and IL1B secr inh -12.
For CNC(=O)c1c(NC(=O)c2ccco2)sc(C)c1C the results were DT40 TDP1 no CPT -11%, CtBP-E1A inh -15, Six1-Eya2 blk -10, TDP1 inh 9%, TDP1 cell CPT 9% and IL1B secr inh inconclusive.
